In PubChem BioAssay AID1159580 (chemical genetic matrix, 2015):
“And” between values parts separate entries of the source, which are not always exact repeats. Equal entries are not always repeated. Hit rate of the full screen: of about 5,500 compounds, about 2,000 (36%) were called active. About 18% were inconclusive and are not listed. Rule as the data show it: active = normalized growth mostly below about 0.91 (no sharp cut-off); inconclusive = no clear call, values can overlap the other calls; inactive = mostly above about 0.92. Some of the results follow.

Assay: chemical genetic growth profiling, strain panel (AID 1159580);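 also: tested at 20 µM; growth read once vehicle control cultures reached saturation at 30 °C; 1 = growth at the plate median or of vehicle wells; lower values mean less growth of the strain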
Conditions: S. cerevisiae deletion strains, growth OD

Measured: normalized growth

CC(C)C(C)/C=C/C(C)C1CCC2C3=CC=C4CC(O)CCC4(C)C3CCC21C (configuration not stated)
active: locus YAL026C, strain drs2, stronger effect = lower value 0.856 | locus YBR009C, strain hhf1, stronger effect = lower value 0.893 | locus YBR021W, strain FUR4, stronger effect = lower value 0.814 | locus YDL134C, strain PPH21, stronger effect = lower value 0.86 | locus YDR137W, strain rgp1, stronger effect = lower value 0.819 | locus YDR162C, strain NBP2, stronger effect = lower value 0.732 | locus YDR392W, strain spt3, stronger effect = lower value 0.635 | locus YDR502C, strain sam2, stronger effect = lower value 0.917 | locus YGL078C, strain dbp3, stronger effect = lower value 0.908 | locus YGL248W, strain PDE1, stronger effect = lower value 0.862 | locus YGL253W, strain hxk2, stronger effect = lower value 0.861 | locus YJL095W, strain BCK1 (second series), stronger effect = lower value 0.898 | locus YJL164C, strain tpk1, stronger effect = lower value 0.905 | locus YJL166W, strain qcr8, stronger effect = lower value 0.86 | locus YLR262C, strain YPT6 (second series), stronger effect = lower value 0.727 | locus YLR330W, strain CHS5, stronger effect = lower value 0.844 | locus YLR418C, strain cdc73, stronger effect = lower value 0.666 | locus YNL071W, strain lat1, stronger effect = lower value 0.773 | locus YNL307C, strain MCK1, stronger effect = lower value 0.774 | locus YOR270C, strain vph1, stronger effect = lower value 0.681 | locus YPR163C, strain tif3, stronger effect = lower value 0.828
inactive: locus YAL013W, strain DEP1, stronger effect = lower value 0.935 | locus YAL021C, strain ccr4, stronger effect = lower value 1 | locus YAL030W, strain snc1, stronger effect = lower value 0.995 | locus YBL061C, strain skt5, stronger effect = lower value 0.996 | locus YBR023C, strain chs3, stronger effect = lower value 0.992 | locus YBR171W, strain sec66, stronger effect = lower value 1.01 | locus YBR229C, strain ROT2, stronger effect = lower value 1.01 | locus YBR231C, strain swc5, stronger effect = lower value 1 | locus YBR279W, strain paf1, stronger effect = lower value 1 | locus YCL011C, strain gbp2, stronger effect = lower value 0.974 | locus YCL016C, strain dcc1, stronger effect = lower value 1.01 | locus YCL029C, strain bik1, stronger effect = lower value 0.996 | locus YCL061C, strain MRC1, stronger effect = lower value 1.01 | locus YCL069W, strain vba3, stronger effect = lower value 1.01 | locus YCR088W, strain abp1, stronger effect = lower value 1.01 | locus YDL005C, strain med2, stronger effect = lower value 0.996 | locus YDL035C, strain GPR1, stronger effect = lower value 0.943 | locus YDL040C, strain nat1, stronger effect = lower value 1.01 | locus YDL074C, strain BRE1, stronger effect = lower value 0.848 | locus YDL101C, strain DUN1, stronger effect = lower value 0.965 | locus YDL185W, strain tfp1, stronger effect = lower value 1.01 | locus YDL192W, strain arf1, stronger effect = lower value 0.959 | locus YDR001C, strain nth1, stronger effect = lower value 1.01 | locus YDR069C, strain doa4, stronger effect = lower value 0.957 | locus YDR101C, strain arx1, stronger effect = lower value 1.02 | locus YDR159W, strain sac3, stronger effect = lower value 0.935 | locus YDR195W, strain ref2 1.08 | locus YDR297W, strain sur2, stronger effect = lower value 0.993 | locus YDR318W, strain mcm21, stronger effect = lower value 0.958 | locus YDR334W, strain swr1, stronger effect = lower value 1.01 | locus YDR335W, strain msn5, stronger effect = lower value 0.958 | locus YDR388W, stronger effect = lower value 1 | locus YEL003W, strain gim4, stronger effect = lower value 0.986 | locus YEL037C, strain rad23, stronger effect = lower value 0.989 | locus YEL061C, strain CIN8 (second series), stronger effect = lower value 1 | locus YER015W, strain faa2, stronger effect = lower value 1.01 | locus YER016W, strain bim1, stronger effect = lower value 0.987 | locus YER110C, stronger effect = lower value 0.996 | locus YER111C, strain swi4, stronger effect = lower value 0.982 | locus YER155C, strain BEM2 (second series), stronger effect = lower value 0.968 | locus YER155C, strain BEM2, stronger effect = lower value 0.975 | locus YER167W, strain BCK2, stronger effect = lower value 1.01 | locus YFR010W, strain ubp6, stronger effect = lower value 0.992 | locus YGL086W, strain mad1, stronger effect = lower value 0.962 | locus YGL167C, strain pmr1, stronger effect = lower value 0.998 | locus YGL173C, strain kem1, stronger effect = lower value 0.99 | locus YGL227W, strain vid30, stronger effect = lower value 0.995 | locus YGL240W, strain doc1, stronger effect = lower value 0.928 | locus YGR135W, strain pre9, stronger effect = lower value 0.928 | locus YGR229C, strain SMI1, stronger effect = lower value 0.831 | locus YGR252W, strain gcn5, stronger effect = lower value 0.798 | locus YHR013C, strain ard1, stronger effect = lower value 0.972 | locus YHR027C, strain rpn1, stronger effect = lower value 0.999 | locus YHR030C, strain SLT2, stronger effect = lower value 0.964 and 1.01 | locus YHR079C, strain IRE1 (second series), stronger effect = lower value 0.998 | locus YHR079C, strain IRE1, stronger effect = lower value 1.01 | locus YHR094C, strain hxt1, stronger effect = lower value 1.01 | locus YHR129C, strain ARP1, stronger effect = lower value 0.962 | locus YHR142W, strain chs7, stronger effect = lower value 0.884 | locus YHR200W, strain rpn10, stronger effect = lower value 0.994 | locus YIL066C, strain RNR3, stronger effect = lower value 0.97 | locus YIL073C, strain SPO22, stronger effect = lower value 0.863 | locus YIL125W, strain kgd1, stronger effect = lower value 1.03 | locus YIR030C, strain dcg1, stronger effect = lower value 1.01 | locus YJL092W, strain hpr5, stronger effect = lower value 1.01 | locus YJL095W, strain BCK1, stronger effect = lower value 0.835 and 1.02 | locus YJL115W, strain asf1, stronger effect = lower value 1.01 | locus YJL129C, strain trk1, stronger effect = lower value 0.978 | locus YJL134W, strain LCB3, stronger effect = lower value 1.01 | locus YJL154C, strain vps35, stronger effect = lower value 1.01 | locus YJL168C, strain set2, stronger effect = lower value 1.02 | locus YJL187C, strain SWE1 (second series), stronger effect = lower value 0.936 | locus YJL187C, strain SWE1, stronger effect = lower value 0.989 | locus YJR043C, strain POL32, stronger effect = lower value 1.03 | locus YJR066W, strain TOR1, stronger effect = lower value 0.921 | locus YJR075W, strain HOC1, stronger effect = lower value 0.978 | locus YKL009W, strain mrt4, stronger effect = lower value 0.926 | locus YKL068W, stronger effect = lower value 1.01 | locus YKL085W, strain MDH1 (second series), stronger effect = lower value 1 | locus YKL085W, strain MDH1, stronger effect = lower value 1 | locus YKL160W, strain elf1, stronger effect = lower value 0.989 | locus YKR001C, strain vps1, stronger effect = lower value 0.9 | locus YKR026C, strain gcn3, stronger effect = lower value 0.99 | locus YKR091W, strain srl3, stronger effect = lower value 0.998 | locus YLL001W, strain dnm1, stronger effect = lower value 0.96 | locus YLL026W, stronger effect = lower value 0.984 | locus YLL041C, strain sdh2, stronger effect = lower value 1.01 | locus YLR027C, strain aat2, stronger effect = lower value 0.972 | locus YLR039C, strain RIC1, stronger effect = lower value 0.806 | locus YLR058C, strain SHM2, stronger effect = lower value 0.946 | locus YLR102C, strain apc9, stronger effect = lower value 1.02 | locus YLR113W, strain HOG1, stronger effect = lower value 1 | locus YLR221C, strain rsa3, stronger effect = lower value 0.938 | locus YLR258W, strain gsy2, stronger effect = lower value 0.959 | locus YLR262C, strain YPT6, stronger effect = lower value 0.801 | locus YLR268W, strain sec22, stronger effect = lower value 0.968 | locus YLR320W, strain mms22, stronger effect = lower value 0.929 | locus YLR342W, strain FKS1, stronger effect = lower value 0.997 | locus YLR357W, strain rsc2, stronger effect = lower value 1.01 | locus YLR370C, strain arc18, stronger effect = lower value 0.989 | locus YLR371W, strain rom2, stronger effect = lower value 1.05 | locus YLR384C, strain iki3, stronger effect = lower value 0.988 | locus YML016C, strain PPZ1, stronger effect = lower value 0.973 | locus YML032C, strain rad52, stronger effect = lower value 0.973 | locus YML120C, strain ndi1, stronger effect = lower value 0.985 | locus YML124C, strain tub3, stronger effect = lower value 1 | locus YMR058W, strain fet3, stronger effect = lower value 0.956 | locus YMR078C, strain ctf18, stronger effect = lower value 1 | locus YMR125W, strain sto1, stronger effect = lower value 1.01 | locus YMR205C, strain PFK2, stronger effect = lower value 0.937 | locus YMR223W, strain ubp8, stronger effect = lower value 0.941 | locus YMR231W, strain pep5, stronger effect = lower value 0.998 | locus YMR307W, strain GAS1, stronger effect = lower value 0.797 | locus YNL067W, strain RPL9B, stronger effect = lower value 0.924 | locus YNL128W, strain TEP1, stronger effect = lower value 0.994 | locus YNL153C, strain GIM3, stronger effect = lower value 0.966 | locus YNL183C, strain NPR1, stronger effect = lower value 0.951 | locus YNL209W, strain ssb2, stronger effect = lower value 1 | locus YNL233W, strain BNI4, stronger effect = lower value 0.887 | locus YNL248C, strain rpa49, stronger effect = lower value 0.939 | locus YNL250W, strain rad50, stronger effect = lower value 0.952 | locus YNL271C, strain bni1, stronger effect = lower value 0.979 | locus YNL298W, strain CLA4, stronger effect = lower value 0.977 | locus YNL322C, strain KRE1 (second series), stronger effect = lower value 0.996 | locus YNR049C, strain mso1, stronger effect = lower value 0.998 | locus YNR052C, strain pop2, stronger effect = lower value 0.952 | locus YOL012C, strain htz1 1.19 | locus YOL147C, strain pex11, stronger effect = lower value 0.996 | locus YOR001W, strain rrp6, stronger effect = lower value 0.996 | locus YOR061W, strain CKA2, stronger effect = lower value 0.933 | locus YOR069W, strain VPS5, stronger effect = lower value 0.98 | locus YOR070C, strain gyp1, stronger effect = lower value 0.976 | locus YOR080W, strain dia2, stronger effect = lower value 1.02 | locus YOR083W, strain WHI5, stronger effect = lower value 0.991 | locus YOR106W, strain vam3, stronger effect = lower value 0.889 | locus YOR136W, strain idh2, stronger effect = lower value 0.962 | locus YOR144C, strain elg1, stronger effect = lower value 1 | locus YOR184W, strain ser1, stronger effect = lower value 0.952 | locus YOR231W, strain MKK1, stronger effect = lower value 0.995 | locus YOR265W, strain rbl2, stronger effect = lower value 1.01 | locus YOR290C, strain snf2, stronger effect = lower value 0.929 | locus YOR316C, strain cot1, stronger effect = lower value 1 | locus YPL051W, strain arl3, stronger effect = lower value 0.995 | locus YPL078C, strain atp4, stronger effect = lower value 0.957 | locus YPL106C, strain sse1, stronger effect = lower value 1.12 | locus YPL240C, strain hsp82, stronger effect = lower value 1.01 | locus YPL256C, strain CLN2, stronger effect = lower value 1.02 | locus YPR119W, strain clb2, stronger effect = lower value 1.02 | locus YPR141C, strain kar3, stronger effect = lower value 1.01 | locus YPR167C, strain met16, stronger effect = lower value 0.956 | strain wtn01, stronger effect = lower value 0.969
